Drawing on PubChem BioAssay (NCATS), this text covers Potency for 19 molecules.

Results filed as inconclusive are left out. Active and inactive are the calls of the source. Calls come from the whole dose curve; as a rule, active = well fitted inhibition curve with a large enough effect; inconclusive = small, poorly fitted or top-dose-only effect; inactive = flat fitted curve, though single readings scatter.

What all share (test): qHTS profiling for inhibitors of Plasmodium falciparum proliferation (AID 504749); note: nearly all actives have a fitted effect of over 60% in size
What all share (conditions): P. falciparum in erythrocytes, SYBR Green DNA, 72 h; series mostly up to 28.7 µM

One assay has as its system DIV17. Put shortly: (§1)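 P. falciparum-infected erythrocytes (0.3% parasitemia, 2.5% hematocrit final) were exposed to compounds for 72 h at 37 C in 5% CO2, then lysed with SYBR Green buffer overnight at room temperature; parasite DNA fluorescence was normalized to artemisinin and DMSO controls.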
In a further assay the test system is Dd2. Put shortly: as §1
The test system of the next assay is FAB9. Put shortly: as §1
The subject of another assay is GB4. Put shortly:
as §1

In another assay the test system is HB3. Put shortly: as §1
A further assay relates to ICS. Put shortly:
as §1

Another assay concerns PC49. In outline: as §1
Another assay concerns TAB109. Put shortly:
as §1

The subject of the next assay is ECU. In outline:
as §1

In the next assay the test system is JCK. Put shortly:
as §1

The subject of another assay is N140. In outline:
as §1

A further assay concerns P93_24. In outline:
as §1

A further assay concerns P94_40. In outline: as §1
For a further assay, the system named is PAD. Put shortly:
as §1

The next assay concerns PC15. Put shortly: as §1
The next assay has as its system PC26. Put shortly: as §1
For another assay, the system named is SC27B. In outline:
as §1

Another assay concerns TAB113. In outline:
as §1

A further assay deals with TAB165. Put shortly:
as §1

In another assay the test system is DIV30. Put shortly:
as §1
Potency is the fitted concentration of half-maximal effect.

For the molecule `CNCCCCOc1ccccc1Cc1ccccc1`, the Potency was 1.9 µM (active) with DIV17; 2.51 µM (active) with Dd2; 1.69 µM (active) in the assay with GB4; 11.2 µM (active) in the assay with ICS; 5.01 µM (active) with PC49; 4.47 µM (active) in the assay on TAB109. For the same molecule, the Potency entry in the assay with FAB9 and in the assay on HB3 was “inactive” in each case.

Regarding `CCCCCCCCCCCCCC(=O)OC(C)C`, the Potency entry with DIV17, in the assay with Dd2, in the assay with ECU, in the assay with FAB9, in the assay with GB4 and in the assay on HB3 was “inactive” each time. Moreover, the Potency entry with ICS, in the assay with JCK, in the assay on N140, in the assay on P93_24, with P94_40 and with PAD was “inactive” each time. In addition, the Potency entry in the assay with PC15, in the assay with PC26, in the assay with PC49, in the assay on SC27B, in the assay on TAB109 and in the assay on TAB113 was “inactive” in each case. The Potency entry with TAB165 is “inactive”.

For `COc1cc(N)c(Cl)cc1C(=O)NC1CCN(Cc2ccccc2)CC1`, the Potency entry in the assay on DIV17, in the assay on Dd2, with ECU, with FAB9, in the assay on HB3 and with ICS was “inactive” each time. Also, the Potency result with JCK, with N140, in the assay with P93_24, in the assay with P94_40, with PAD and in the assay with PC15 was “inactive” throughout. Besides, the Potency result in the assay with PC49, in the assay with SC27B, in the assay on TAB109 and in the assay with TAB113 was “inactive” in each case.

With `CCN(CC)CCOc1ccc2c(c1)C(=O)c1cc(OCCN(CC)CC)ccc1-2`, the Potency was 9.53 µM (active) in the assay on DIV17; 12.6 µM (active) with Dd2; 8.91 µM (active) in the assay with ECU; 12 µM (active) in the assay on GB4; 11.2 µM (active) in the assay on HB3; 11.2 µM (active) in the assay on P93_24. The figures for the Potency in the assay with PC26, in the assay on TAB109 and in the assay with TAB113 were 9.53 µM (active), 5.01 µM (active) and 11.2 µM (active), respectively.

As to `O=C(Nc1ccc([N+](=O)[O-])cc1)Nc1ccc([N+](=O)[O-])cc1`, the Potency entry with DIV17, with DIV30, in the assay on ECU, in the assay with FAB9, with GB4 and in the assay on JCK was “inactive” throughout. Moreover, the Potency entry in the assay with N140, with P93_24, with P94_40, with PAD, in the assay on PC15 and in the assay with PC26 was “inactive” in each case. Also, the Potency entry in the assay on PC49, in the assay with SC27B, with TAB109, in the assay on TAB113 and in the assay with TAB165 was “inactive” each time. For the same molecule, the Potency in the assay on ICS is 2 µM (active).

`CN1CCC[C@@H]1CCO[C@](C)(c1ccccc1)c1ccc(Cl)cc1`: the results for the Potency in the assay with DIV17 and in the assay on ICS were 6.75 µM (active) and 10 µM (active), respectively. In addition, the Potency entry with DIV30, in the assay on ECU, in the assay on FAB9, in the assay with HB3, with JCK and in the assay on P94_40 was “inactive” each time. Also, the Potency entry in the assay on PAD, in the assay with PC26, with SC27B and with TAB113 was “inactive” in each case.

In the case of `C/C=C/c1ccc(O)c(OC)c1`, the Potency result in the assay on DIV17, in the assay on Dd2, in the assay with ECU, with FAB9, in the assay with GB4 and in the assay with HB3 was “inactive” in each case. Further, the Potency result with JCK, in the assay with N140, in the assay with P94_40, in the assay on PAD, in the assay with PC15 and with PC26 was “inactive” in each case. Further, the Potency entry in the assay on PC49, with SC27B, with TAB109, in the assay with TAB113 and in the assay on TAB165 was “inactive” in each case.

Turning to `CN(CCCN1c2ccccc2CCc2ccccc21)CC(=O)c1ccc(Cl)cc1`, the Potency in the assay with DIV17 was 4.78 µM (active); in the assay on Dd2, 7.08 µM (active); in the assay with ECU, 10 µM (active); with HB3, 12.6 µM (active); in the assay on ICS it was 2 µM (active); with N140, 7.94 µM (active). For the same molecule, the Potency in the assay with P93_24 is 11.2 µM (active); with P94_40, 8.91 µM (active); in the assay with PAD it was 12.6 µM (active); in the assay on PC15 it was 10 µM (active); in the assay on SC27B, 10 µM (active); in the assay with TAB109, 7.94 µM (active). The Potency in the assay with TAB113 was 10 µM (active); in the assay with TAB165, 8.91 µM (active). The Potency result in the assay with FAB9 is “inactive”.

As to `COc1ccc(CCN(C)CCCN2CCc3cc(OC)c(OC)cc3CC2=O)cc1OC`, the Potency entry in the assay with DIV17, in the assay with DIV30, in the assay on ECU, in the assay with FAB9, in the assay on GB4 and in the assay with HB3 was “inactive” each time. Also, the Potency entry in the assay with JCK, in the assay with N140, in the assay with P94_40, with PAD, with PC15 and in the assay on PC26 was “inactive” throughout. The Potency result with PC49, in the assay on SC27B, with TAB109, with TAB113 and in the assay with TAB165 was “inactive” in each case.

For `CC(C)(Cc1c[nH]c2ccccc12)NCC(O)COc1ccccc1C#N` (centres undefined), the Potency with DIV17 was 9.53 µM (active); with Dd2 it was 12.6 µM (active); with GB4 it was 9.53 µM (active); with ICS, 11.2 µM (active); with P94_40, 11.2 µM (active); with TAB109, 10 µM (active). For the same molecule, in the assay with TAB165, the Potency was 12.6 µM (active). Besides, the Potency entry with FAB9, in the assay with JCK, in the assay on PC26 and with PC49 was “inactive” in each case.

As to `Cc1ccc(-c2ncc(Cl)cc2-c2ccc(S(C)(=O)=O)cc2)cn1`, the Potency in the assay on DIV17 is 15.1 µM (active); in the assay on P94_40 it was 11.2 µM (active). Moreover, the Potency result in the assay with FAB9 is “inactive”.

Take `CCOCCn1c(N2CCCN(C)CC2)nc2ccccc21`: the Potency in the assay on DIV17 is 7.57 µM (active). In addition, the Potency result in the assay with ECU, in the assay with FAB9, with HB3, in the assay with JCK, with N140 and in the assay with P93_24 was “inactive” each time. Also, the Potency result in the assay on P94_40, with SC27B, with TAB113 and in the assay on TAB165 was “inactive” throughout.

Regarding `N/C(=N\N=C\c1ccc(Cl)cc1)N/N=C/c1ccc(Cl)cc1`, the Potency entry in the assay with DIV17, in the assay with DIV30, in the assay on PC26 and in the assay with PC49 was “inactive” throughout. Further, the Potency in the assay on ICS is 2.24 µM (active); in the assay on SC27B, 12.6 µM (active); in the assay with TAB109, 6.31 µM (active); in the assay with TAB165 it was 3.98 µM (active).

Turning to `OC[C@H]1O[C@@H]2O[C@H]3[C@H](O)[C@@H](O)[C@@H](O[C@H]4[C@H](O)[C@@H](O)[C@@H](O[C@H]5[C@H](O)[C@@H](O)[C@@H](O[C@H]6[C@H](O)[C@@H](O)[C@@H](O[C@H]7[C@H](O)[C@@H](O)[C@@H](O[C@H]8[C@H](O)[C@@H](O)[C@@H](O[C@H]1[C@H](O)[C@H]2O)O[C@@H]8CO)O[C@@H]7CO)O[C@@H]6CO)O[C@@H]5CO)O[C@@H]4CO)O[C@@H]3CO`, the Potency result in the assay with DIV30, in the assay on Dd2, with ECU, in the assay on FAB9, with GB4 and with HB3 was “inactive” each time. For the same molecule, the Potency result in the assay with ICS, in the assay with JCK, in the assay with N140, in the assay on P93_24, in the assay on P94_40 and with PAD was “inactive” throughout. The Potency result in the assay with PC15, with PC26, with PC49, in the assay on SC27B, in the assay on TAB109 and with TAB113 was “inactive” throughout. Moreover, the Potency result in the assay with TAB165 is “inactive”.

`NCCNc1cccc2ccccc12`: the Potency in the assay with DIV17 was 15.1 µM (active). Moreover, the Potency entry in the assay on DIV30, in the assay with ECU, in the assay on FAB9, in the assay on HB3, with JCK and in the assay with N140 was “inactive” each time. The Potency result in the assay with P94_40, in the assay with PAD, in the assay on PC15, in the assay on PC26, in the assay on PC49 and with TAB109 was “inactive” throughout. Moreover, the Potency entry in the assay with TAB165 was “inactive”.

With `COc1cc(NS(=O)(=O)c2ccc(N)cc2)ncn1`, the Potency result with DIV30, in the assay on Dd2, with ECU, in the assay with FAB9, with GB4 and with HB3 was “inactive” in each case. Also, the Potency result in the assay on ICS, with JCK, in the assay on N140, with P93_24, with P94_40 and with PAD was “inactive” in each case. Besides, the Potency entry with PC15, in the assay on PC26, with PC49, in the assay with SC27B, in the assay on TAB109 and in the assay with TAB113 was “inactive” each time. The Potency result in the assay with TAB165 is “inactive”.

With `CC(=O)Nc1ncc([N+](=O)[O-])s1`, the Potency result in the assay with DIV30, in the assay with Dd2, in the assay with ECU, in the assay on FAB9, with GB4 and with HB3 was “inactive” each time. The Potency result in the assay with ICS, in the assay with JCK, with N140, in the assay on P93_24, with P94_40 and in the assay with PAD was “inactive” throughout. Besides, the Potency entry in the assay with PC15, in the assay on PC26, with PC49, in the assay on SC27B, in the assay with TAB109 and in the assay on TAB113 was “inactive” throughout. The Potency entry in the assay with TAB165 is “inactive”.

As for `COc1ccc(C(Cl)=C(c2ccc(OC)cc2)c2ccc(OC)cc2)cc1`, the Potency result with DIV17, in the assay on DIV30, in the assay on GB4, in the assay with PC15 and in the assay with PC26 was “inactive” throughout. The Potency is 2.24 µM (active) with ECU; 15.8 µM (active) with N140; 11.2 µM (active) in the assay on P94_40; 3.55 µM (active) in the assay with TAB109; 2.51 µM (active) in the assay on TAB165.

Take `CN(C)C(=O)Nc1ccc(Cl)c(Cl)c1`: the Potency was 4.78 µM (active) in the assay with DIV17 and 3.55 µM (active) in the assay on PC49. Moreover, the Potency result in the assay on ECU, with FAB9, with JCK, with P94_40, in the assay on TAB109 and in the assay with TAB113 was “inactive” in each case. Besides, the Potency entry with TAB165 was “inactive”.
